Source: PubChem BioAssay (NCI)
Compounds without any hit were thinned out: in the full panel of roughly 83,000, 20% have a hit.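 Single-dose data. Exposure time 48 hours. Values below 10 considered active.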 Values without a mark were called inactive. Activity calls are given as the source filed them.

Each compound was assayed on SN12C renal (assay: NCI-60 one-dose screen, 48 h (100 = growth as untreated, 0 = no growth, -100 = all killed)). Settings: 10 µM.

Compound	growth
O=C(Nc1cccc(-n2cc(-c3ccncc3)c(-c3ccc(O)c(Cl)c3)n2)c1)c1cccc(C(F)(F)F)c1	49.9%
COc1cccc(NC(=O)c2sc3nc4c(cc3c2N)C(O)CCC4)c1 (configuration not stated)	30.3%
O=S(=O)(NCCCNc1nccc(-c2c(-c3ccc(F)cc3)nc3sccn23)n1)c1ccc2ccccc2c1	49.2%
COc1ccc(-c2nn(-c3cccc(NC(=O)Nc4cccc(C(F)(F)F)c4)c3)cc2-c2ccncc2)cc1Cl	19.7%
COc1ccc(-c2nn(-c3cccc(NC(=O)c4ccc(Cl)c(Cl)c4)c3)cc2-c2ccncc2)cc1Cl	86.7%
Cc1c(Cl)cccc1NC(=O)c1sc2nc3c(cc2c1N)C(=O)CCC3	30.8%
COc1cc(/C=C/C(=O)c2ccc(Cl)cc2)ccc1OS(=O)(=O)c1ccc(C)cc1	86.6%
O=C(N/N=C/c1cc2ccccc2c2ccccc12)c1cc(O)c(O)c(O)c1	69.8%
COc1ccc(-c2nn(-c3cccc(NC(=O)c4ccc(N5CCOCC5)c(C(F)(F)F)c4)c3)cc2-c2ccncc2)cc1Cl	85.2%
COc1ccc(-c2cc(/C=C/C(=O)c3cc(OC)c(OC)c(OC)c3)[nH]n2)cc1OC	8.28% (active)
CC1=C(N2CCOCC2)C(N2CCOCC2)=C(C)C(=O)C1=O	110%
Cc1ccc(C)c(C(O)(c2cc(C)ccc2C)C2(O)CCCCC2)c1	96.8%
COc1ccc(-c2nn(-c3cccc(NC(=O)c4ccc5c(c4)OCCO5)c3)cc2-c2ccncc2)cc1Cl	51.6%
Cc1ncc(-c2ccoc2)c(NC2CCCCCC2)n1	98.5%
O=S(=O)(NCCNc1nccc(-c2c(-c3ccc(F)cc3)nc3sccn23)n1)c1ccc2ccccc2c1	80.7%
O=C(Nc1cccc(-n2cc(-c3ccncc3)c(-c3ccc(O)c(Cl)c3)n2)c1)c1ccc(Cl)c(Cl)c1	70.9%
CCN1CCCC1CNC(=O)c1ncc(-c2ccc(C(F)(F)F)cc2)c(NC2CCCCCC2)n1 (configuration not stated)	86.7%
Clc1ccc(-c2cn(-c3ccccc3)c(-c3ccccc3)n2)c(Cl)c1	12.2%
CCCCCCCCCCCCCCCC(=O)OC1[C@@H](OC(=O)CCCCCCCCCCCCCCC)[C@@H](C(=O)N[C@@H](CCCCN)C(=O)OC)O[C@H]1n1cnc2c(=O)[nH]c(NC(=O)C(C)C)nc21 (some centres not stated)	105%
O=c1oc2cc(OS(=O)(=O)c3ccccc3)ccc2c2c1CCCCC2	61.4%
O=C1Nc2ccccc2C1=NC1CCCCC1	107%
O=C(Nc1cccc(-n2cc(-c3ccncc3)c(-c3ccc(O)c(Cl)c3)n2)c1)c1ccc(N2CCOCC2)c(C(F)(F)F)c1	57.5%
O=C(Nc1ccc(OS(=O)(=O)c2ccccc2)cc1)C12CC3CC(CC(C3)C1)C2	63.5%
O=C(Nc1cccc(-n2cc(-c3ccncc3)c(-c3ccc(O)c(Cl)c3)n2)c1)c1cc(C(F)(F)F)cc(C(F)(F)F)c1	63.6%
CCCC#CCN(CC)CC	95.8%
Cc1ccc(S(=O)(=O)OCCN(CCOS(=O)(=O)c2ccc(C)cc2)c2c[nH]c(=O)[nH]c2=O)cc1	97.4%
CCOC(=O)C(NC(=O)C(Cl)Cl)C(O)c1ccccc1 (configuration not stated)	98.8%
